Here are results for 16 compounds from PubChem BioAssay AID651551 (Sanford-Burnham Center for Chemical Genomics, 2012).

This test in a line: GAPDH versus PEG-3 reporter suppression – cell-based, luminescence, counter-screen for PEG-3 promoter inhibitor project, SAR follow-up (AID 651551). Conditions: HeLa PEG-Prom / GAPDH luciferase reporter, 6 or 24 h, run 2, 6 h; at 99 µM (top of the series). A general note: A counterscreen serves to expose hits that act by an unwanted route or on another target.
As for `O=C(Nc1nccs1)c1nn(-c2ccccc2)c(=O)c2ccccc12`, the inhibition % (higher = more inhibition) turned out to be 50.3%. For `Cc1cc(NC(=O)c2ccccc2C)n(-c2nc3ccccc3[nH]2)n1` the value was 26.1%. On to `Cc1cc(NC(=O)c2ccccc2)n(-c2nc3ccccc3[nH]2)n1`, for which the inhibition % (higher = more inhibition) was determined as 15.3%. With `COCCCNC(=O)c1ccc(Cn2c(=O)c3ccccc3n(Cc3ccccc3C#N)c2=O)cc1`, the inhibition % (higher = more inhibition) stood at 21.9%. With `Cc1cc(NC(=O)c2ccccc2C(F)(F)F)n(-c2nc3ccccc3[nH]2)n1`, the inhibition % (higher = more inhibition) is 91.4%.

Take `COc1ccc(-n2nc(C(=O)NCC(=O)Nc3cc(OC)c(OC)c(OC)c3)c3ccccc3c2=O)cc1OC`: the inhibition % (higher = more inhibition) was found to be 26.1%. For `Cc1nc(NC(=O)c2ccccc2)sc1-c1csc(Nc2cccc(Cl)c2C)n1` the value was 35.5%.

As for `Cc1cc(NC(=O)c2cccc(C)c2C)n(-c2nc3ccccc3[nH]2)n1`, the inhibition % (higher = more inhibition) was determined as 19.1%. For `O=C(Nc1nc2ccccc2s1)c1nn(-c2ccccc2)c(=O)c2ccccc12`, the inhibition % (higher = more inhibition) is 6.36%. For `Cc1cc(NC(=O)c2ccccc2)n(-c2nc3ccccc3n2C)n1` the value was 16.7%; for `O=C(Nc1nc(-c2ccccc2)cs1)c1nn(-c2ccccc2)c(=O)c2ccccc12`, 28.9%.

In the case of `CCCn1nc(C(=O)Nc2nc(-c3ccncc3)cs2)c2ccccc2c1=O`, the inhibition % (higher = more inhibition) was 56.1%. The result for `COc1ccc(Cl)cc1Nc1nc(-c2sc(NC(=O)c3ccccc3)nc2C)cs1` reads 33.6%; that for `Cc1nc(NC(=O)c2ccccc2)sc1-c1csc(Nc2ccccc2Cl)n1`, -2.1%. For `COc1ccccc1Nc1nc(-c2sc(NC(=O)c3ccco3)nc2C)cs1` the value was 72.7%. For `COc1ccc(-n2nc(C(=O)NCC(=O)Nc3cccc(OC)c3)c3ccccc3c2=O)cc1` the value was 28.5%.
